Only some compounds are listed: those with a hit (about 3.3% of all), similar ones and a draw of the others.
FXN GAA850 act: activators of GAA850 frataxin (FXN) promoter | activation, % at 6 µM | 360,000 compounds, 0.56% hits | AID 540364 | HEK293 lucGAA850 FXN promoter luciferase reporter, 24 h; percent of 10 µM SAHA response;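 active means activation above the average of all compounds screened plus 3 SD, cutoff fixed separately per campaign, cut at about 7.5% in these data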;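 further: 0% = DMSO wells and 100% = 10 µM SAHA wells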
C2C12 statin: suppression of simvastatin myotoxicity | C2C12 myotubes + simvastatin, ATP luminescence, 48 h; scaled: DMSO 0, geranylgeraniol control 100 | rescue of ATP level, % at 7.49 µM | 330,000 compounds, 0.78% hits;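 active means mean ATP rescue above about 67%, or every replicate alone reaching that limit, limit read from the data, passing the limit was not always enough; inconclusive means no clear call, values can overlap the other calls; inactive means mean under the limit and some replicate under it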;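 further: myotubes were challenged with 10 µM simvastatin during compound exposure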
MITF TRPM1 HTS: MITF TRPM1 promoter activation in melanoma cells; SK-MEL-5 TRPM1-promoter luciferase, 24 h; % of positive control, neutral wells = 0; 300,000 compounds, 0.75% hits; activation, % at 12.5 µM;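 active means mean activation of at least 80% with every replicate also reaching 80%; inconclusive means mean reaches 80% but some replicate falls short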;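 further: 0% = neutral control wells and 100% = parthenolide positive control wells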
esBAF inh: blocks esBAF chromatin remodeling in mouse ES cells | reporter increase, % at 12.5 µM | Bmi1-luciferase knock-in reporter, 24 h; 100% = twice the neutral-well signal | AID 602393 | 350,000 compounds, 2% hits; in the data active means activation above about 40%; inconclusive means no clear call, values can overlap the other calls;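 further: 0% = median of the plate's neutral control wells and 100% = double that signal; a rise in the Bmi1 reporter signal indicates esBAF inhibition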
Wnt bcat act: activators of Wnt/beta-catenin signaling; activation, % at 9.35 µM; 300,000 compounds, 1.2% hits; Wnt/beta-catenin reporter cell assay, activator, plate reader; in the data active means activation above about 30%, passing the limit was not always enough; inconclusive means no clear call, values can overlap the other calls;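 further: 0% = neutral control wells and 100% = positive control wells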
An asterisk follows results filed as active; ? = inconclusive; . = not tested or not shown.

SMILES | FXN GAA850 act | C2C12 statin | MITF TRPM1 HTS | esBAF inh | Wnt bcat act
Cc1noc(C)c1NC(=O)Nc1ccc2c(c1)C(=O)N(C)[C@@H]1CC[C@@H](CC(=O)N(C)C)O[C@H]1CO2 | . | -5 | . | -3 | .
O=C(Nc1nc2c(s1)CCCC2)c1ccc(Br)o1 | 2 | 112* | 5 | -14 | .
COc1cc(Cl)ccc1OCc1cc(C(=O)N(C)CC2CCCCO2)no1 (configuration not stated) | 4 | 10 | 50 | 70* | 40*
COc1ccc(-c2oc3ccccc3c(=O)c2OCC(=O)O)cc1 | 3 | -6 | 5 | -3 | -1
O=S(=O)(c1cccc2nsnc12)N1CCOCC1 | 1 | 114* | -3 | -4 | 1
Cc1cccc2c1-c1sc(C(=O)Nc3cccc([N+](=O)[O-])c3C)cc1CO2 | 0 | . | 3 | . | 0
COc1ccccc1NC(=O)Nc1ccc2c(c1)OC[C@@H](C)N(Cc1ccccc1Cl)C[C@@H](C)[C@H](OC)CN(C)C2=O | . | 12 | . | 11 | .
O=C(CCCOc1ccccc1)N1CCCCC1 | -2 | 94* | -1 | -73 | .
COCn1c(-c2cccc(Br)c2)nc2ccccc21 | -2 | -5 | 23 | 37 | .
CCOC(=O)C1CCN(C(=O)CN2C(=O)NC3(CCCCC3)C2=O)CC1 | 1 | 9 | 3 | 1 | 43*
COc1ccc(C(=O)N[C@H](C(=O)Nc2nc3c(s2)CCCC3)C(C)C)cc1 | 2 | 16 | 61 | 65* | 38*
Cc1ccc(C(=O)Nc2nc3c(s2)CCCC3)o1 | 1 | -23 | 31 | -6 | 57*
COc1ccccc1NS(=O)(=O)c1cccc(NC(=O)c2ccc3ccccc3n2)c1 | -1 | 110* | -11 | 24 | 0
Cc1ccc(C2C(C(=O)c3cccs3)=C(O)C(=O)N2c2cccc(C)n2)cc1 (configuration not stated) | 1 | . | . | . | 34*
CN(C)C(=O)C[C@@H]1CC[C@@H](NC(=O)c2ccc(F)cc2)[C@H](CO)O1 | . | 7 | . | -1 | .
O=C(Nc1ccc(Cl)c(Cl)c1)N[C@@H]1CC[C@@H](CCNC(=O)c2ccc(F)cc2)O[C@@H]1CO | . | 11 | . | -6 | .
O=C(/C=C/Nc1ccccc1F)c1ccc(Br)cc1 | 7 | . | 32 | . | 46*
CN1C(=O)c2cc(NC(=O)C3CCCC3)ccc2OC[C@@H]2O[C@@H](CC(=O)NCC3CC3)CC[C@@H]21 | . | -33 | . | -13 | .
Cc1ccc(C)c(S(=O)(=O)N2CCC(c3nc4c(nnn4Cc4ccc5c(c4)OCCO5)c(=O)[nH]3)CC2)c1 | -1 | 77* | -9 | 3 | -2
O=C(N[C@@H]1C=C[C@H](CC(=O)N2CCOCC2)O[C@H]1CO)c1cccc(F)c1 | . | -4 | . | -2 | .
N/C(=N\OC(=O)/C=C/c1ccccc1)c1ccncc1 | 4 | -17 | 50 | 45* | 11
O=C(NC1Cc2ccccc2C1)[C@H]1[C@H](CO)[C@H]2Cn3c(ccc(C4=CCCCC4)c3=O)[C@@H]1N2CC1CC1 | . | -21 | . | 5 | .
CSc1ccccc1OCc1cc(C(=O)NCc2ccc(C)s2)no1 | 0 | 6 | 36 | -5 | 0
C[C@H]1CN([C@@H](C)CO)C(=O)c2cccc(NC(=O)C3CCCCC3)c2O[C@H]1CN(C)S(=O)(=O)c1ccc(F)cc1 | . | -43 | . | -7 | .
Cc1cc(N2CCCCC2)nc2ccc(NC(=O)CCC(=O)NCCC(C)C)cc12 | 5 | 1 | . | 74* | 43*
SMILES | FXN GAA850 act | C2C12 statin | MITF TRPM1 HTS | esBAF inh | Wnt bcat act
CN(C)CC(=O)Nc1ccc2c(c1)[C@H]1C[C@H](CC(=O)NCc3ccc(Cl)cc3)O[C@H](CO)[C@H]1O2 | . | -1 | . | 2 | .
C[C@H](CO)N1C[C@H](C)[C@@H](CN(C)C(=O)Nc2ccc3c(c2)OCO3)Oc2ccc(NS(=O)(=O)c3ccccc3)cc2CC1=O | . | -34 | . | 6 | .
C[C@H](CO)N1C[C@H](C)[C@@H](CN(C)S(=O)(=O)c2cccc(F)c2)OCc2ccccc2-c2ccccc2C1=O | . | 14 | . | 2 | .
COCC#Cc1cnc2c(c1)C(=O)N([C@@H](C)CO)C[C@@H](C)[C@@H](CN(C)C(=O)Nc1cccc(F)c1)O2 | . | 6 | . | 0 | .
C/C(=N\Nc1nncc2ccccc12)c1ccc(C(C)(C)C)cc1 | 4 | -17 | . | 49* | .
CC(C)=CC(=O)Nc1ccc(Br)cc1 | 4 | 2 | 107* | 66* | -3
Cc1cccc(C)c1NC(=O)CN | 2 | -7 | -4 | -8 | 45*
Cc1cccc(C(=O)OCC(=O)c2c(C)[nH]c3ccccc23)c1O | 3 | 6 | 82* | 73* | 37*
CC(C)Nc1nc(Cl)nc(Nc2ccccc2)n1 | 5 | -5 | 44 | 61* | 10
C[C@H]1CN([C@@H](C)CO)C(=O)Cc2cc(NC(=O)CCC(F)(F)F)ccc2O[C@H]1CN(C)S(=O)(=O)c1ccccc1 | . | -15 | . | 5 | .
C[C@@H]1CCCCO[C@H](CN(C)C(=O)CCC(F)(F)F)[C@@H](C)CN([C@H](C)CO)C(=O)c2cc(NC(=O)Nc3ccc4c(c3)OCO4)ccc2O1 | . | -10 | . | 2 | .
Clc1ccc(CSc2snnc2-c2ccccc2)c(Cl)c1 | 3 | 12 | . | ? | 38*
Cc1nc(NC(=O)c2ccccc2)nc2cc3c(cc12)OCO3 | 5 | 11 | 29 | 49* | 15
Cn1c2ccccc2c2cc(/C=N/NC(=O)c3ccc(O)cc3O)ccc21 | 2 | . | 5 | . | .
COc1ccc(-c2nc(C#N)c(NCCN(C)C)o2)cc1 | 1 | -7 | 7 | -5 | 2
Cc1occc1-c1nnc(SCC(=O)Nc2ccccc2)n1Cc1ccccc1 | -2 | -7 | 5 | 46* | .
Cc1ccc(SCC(=O)c2ccc[nH]2)cc1 | 2 | 4 | 70 | 61* | 8
O=C(COc1ccccc1F)Nc1ccc2c(c1)OCCO2 | -9 | -3 | 76 | -20 | 19
CO[C@H]1CN(C)C(=O)c2ccc(NC(=O)c3nc4ccccc4s3)cc2OC[C@H](C)N(Cc2cncnc2)C[C@H]1C | . | 17 | . | 9 | .
Cc1ccc(C)c(Cn2nnc3c(=O)[nH]c(C4CCCN(C(=O)CC(C)C)C4)nc32)c1 (configuration not stated) | -1 | 85* | -2 | 4 | -3
COc1cc(C=O)ccc1OCc1ccccc1Br | 3 | . | 42 | . | 23
CSc1ncc(C(=O)Nc2ccc(Cl)cc2)c(C)n1 | 1 | 32 | 8 | 5 | 2
C[C@H]1CCCCO[C@@H](CN(C)Cc2ccc(C(F)(F)F)cc2)[C@@H](C)CN([C@@H](C)CO)C(=O)c2cc(NS(C)(=O)=O)ccc2O1 | . | . | . | 6 | .
Cc1ccc(S(=O)(=O)N2CCCN(C)CC2)cc1 | 1 | 3 | -6 | -2 | 0
Clc1cccc(Nc2nc(-c3cccnc3)cs2)c1 | 6 | -39 | 43 | 78* | 0
CC(C)c1ccc(CN(C)C(=O)c2ccc(S(=O)(=O)NCc3ccco3)cc2)cc1 | -1 | 10 | . | -2 | 34*
CC(C)CC#Cc1cnc2c(c1)C(=O)N([C@@H](C)CO)C[C@@H](C)[C@H](CN(C)C(=O)NC1CCCC1)O2 | . | . | . | 5 | .
CCNC(=O)C[C@@H]1CC[C@@H]2[C@H](COc3ccc(NC(=O)c4cc(C)on4)cc3C(=O)N2C)O1 | . | 1 | . | -3 | .
C[C@@H]1CN([C@@H](C)CO)C(=O)c2cccc(NC(=O)NC3CCCCC3)c2O[C@H]1CN(C)Cc1ccc(C(F)(F)F)cc1 | . | . | . | 4 | .
CC(C)Sc1nc(SCC(=O)NCc2ccco2)c2c3c(sc2n1)COC(C)(C)C3 | -2 | 129* | 24 | ? | .

High-throughput results: PubChem BioAssay, several laboratories
